Whole data set: some 68,000 sequences, median “fluorescence intensity (a.u.)” near 9,100, cut for the highest 2% near 16,000. Many of the other results were omitted from the sample, so the highest values are more common in it than they were.
Target: OsWRKY34 (Oryza sativa, UniProt Q0JBA9 1-250)
Test: protein-binding microarray (RPBM); PBS, 2% BSA, 51.3 ng/ul salmon testes DNA, 50 uM zinc acetate, 200 nM TF, 25 C, 1 h; high values mean tight binding
Settings: protein: recombinant; tags: N-terminal polyhistidine and DsRed monomer fusion (pET32a); label: CyDye5-dUTP incorporated in the synthesized complementary strand; 3' TTTTT single-stranded linker to array surface; dsDNA, one strand shown
In short: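 Ni–NTA purification followed expression in E. coli BL21-CodonPlus of transcription factors fused N-terminally to a polyhistidine tag and DsRed. At 200 nM in PBS with 2% BSA, salmon testes DNA and 50 µM zinc acetate, the protein was incubated for 1 h at 25 °C with a custom Agilent array that had been primer-extended with Cy5-dUTP and blocked with 2% BSA. After washing, the array was read on an Axon 4000B scanner. The binding signal is per-feature fluorescence intensity in arbitrary units.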

OsWRKY34, sequence (Q0JBA9 entry or part of it): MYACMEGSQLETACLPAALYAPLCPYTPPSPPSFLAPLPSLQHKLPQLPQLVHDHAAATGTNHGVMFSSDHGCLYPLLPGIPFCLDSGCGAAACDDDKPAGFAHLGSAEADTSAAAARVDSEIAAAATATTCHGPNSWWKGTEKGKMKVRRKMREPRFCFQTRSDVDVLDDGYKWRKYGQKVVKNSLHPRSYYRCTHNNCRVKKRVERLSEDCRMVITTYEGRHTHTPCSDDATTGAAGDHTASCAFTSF

| Sequence | binding signal |
| --- | --- |
| GTTTGGCCATGGTGCCGTCGTTGTCTCGTTGATGCTTAGTCGGAGTCACCTAGTGCAG | 10700 fluorescence intensity (a.u.) |
| CCAATGATATGTGCCGAAGTTGTATTTATCGAGAGATATTCGGAGTCACCTAGTGCAG | 9850 fluorescence intensity (a.u.) |
| GGTGGGTAGTTTTCTGCGTTTTCTTTTGTATTTTTGGTTGCGGAGTCACCTAGTGCAG | 11500 fluorescence intensity (a.u.) |
| TGGTACTGCGTGCGGTGGGGTAGGAGTAGGAGGTTTCTTTCGGAGTCACCTAGTGCAG | 16600 fluorescence intensity (a.u.) |
| ATGGAATCGATCACCTGCAATGCAACACCGTGCCATAATCCGGAGTCACCTAGTGCAG | 8520 fluorescence intensity (a.u.) |
| GCGGAGGTGGTGGTGGCCTTGGAGGAGGTGGCGGCGGAGGCGGAGTCACCTAGTGCAG | 14300 fluorescence intensity (a.u.) |
| CGGCGGCGGTGGTGGGGAGGAGGAGGGCCAGCGGCAGCAACGGAGTCACCTAGTGCAG | 17500 fluorescence intensity (a.u.) |
| GGAGGGGTTGGAAAAATTCGGTGTTCGTGGCCGCCTTCACCGGAGTCACCTAGTGCAG | 13400 fluorescence intensity (a.u.) |
| TATTGGAACTATTACGACCACATGCTCTCTTCCTACTCTCCGGAGTCACCTAGTGCAG | 9770 fluorescence intensity (a.u.) |
| GCATGGAGGCGTTTCATCAAACACCTTGCGCCTGCGGGAGCGGAGTCACCTAGTGCAG | 8030 fluorescence intensity (a.u.) |
| GATGTGAATCACCCTTTGCTTTGCTGAATCTACTCCTACACGGAGTCACCTAGTGCAG | 10600 fluorescence intensity (a.u.) |
| GCATCGTGGGGTGTGGGTGGCGGTTTTGGAGGGGAGAGGTCGGAGTCACCTAGTGCAG | 23200 fluorescence intensity (a.u.) |
| GGTTGCTCAGTTGCCGACACATTTCTGCAGACCCATTTTGCGGAGTCACCTAGTGCAG | 8080 fluorescence intensity (a.u.) |
| ATCTGGTCTGCAGGTATTTTCTTTGTATTGTATATTTCTACGGAGTCACCTAGTGCAG | 10000 fluorescence intensity (a.u.) |
| CGATCGGGCCGCGGCGCGAGGGAGGGGATCGGTGCGCGCGCGGAGTCACCTAGTGCAG | 8060 fluorescence intensity (a.u.) |
| TCTTGTATTCTCCACTAGTCTTGGGTCATCCATTCTTCAGCGGAGTCACCTAGTGCAG | 8550 fluorescence intensity (a.u.) |
| GCCTGGCGCGCCTCTCCTGCTCTGTTGGACCGCCGCGCCCCGGAGTCACCTAGTGCAG | 12000 fluorescence intensity (a.u.) |
| AAGACGAATGATCAAACACGTACTAAAAAAGTCAACGGTGCGGAGTCACCTAGTGCAG | 11600 fluorescence intensity (a.u.) |
| GGCTGCCCGCTCCTACATCCACATGCATGCTTCACACTGCCGGAGTCACCTAGTGCAG | 8330 fluorescence intensity (a.u.) |
| TAACAGTATCATTTGATAGCACAATATAAGGTGTTTTGCTCGGAGTCACCTAGTGCAG | 28800 fluorescence intensity (a.u.) |
| TGCGGGGCGCAAGGCGCGCGGTAGGGGAGGGGTTAGCGCTCGGAGTCACCTAGTGCAG | 8190 fluorescence intensity (a.u.) |
| CGCGCGGTCGAGGAGGGTGGGGCCGCCGCGCTCACCTCCGCGGAGTCACCTAGTGCAG | 8480 fluorescence intensity (a.u.) |
| CTGCACTGTTTGCCTCAGTTGGGTTGGTTTGGTTTGGTTGCGGAGTCACCTAGTGCAG | 48200 fluorescence intensity (a.u.) |
| GTTGACTTTTTGACAAACGTTTGACTTTTCGTCTTATTCACGGAGTCACCTAGTGCAG | 17400 fluorescence intensity (a.u.) |
| CAATGACCTTTTTTTTTCCTCTCTCTGTTGCTTCCGATATCGGAGTCACCTAGTGCAG | 8500 fluorescence intensity (a.u.) |
| CCGTTGACTTTTTAGTACGTGTTTGACCATTCGTCTTATTCGGAGTCACCTAGTGCAG | 32300 ± 947 fluorescence intensity (a.u.) |
| CCCGCAGATTGGATTGGATTGGGTTGGATTGGATTGGATGCGGAGTCACCTAGTGCAG | 10300 fluorescence intensity (a.u.) |

| Sequence | binding signal |
| --- | --- |
| AACACCGTTCCTCCGCCGCGCCGTCATTGCCACCGGCCTCCGGAGTCACCTAGTGCAG | 9730 fluorescence intensity (a.u.) |
| TTTACATCTAATATTTTTTATTTGGGGTTCAGCGGGCATTCGGAGTCACCTAGTGCAG | 11100 fluorescence intensity (a.u.) |
| TCCTCTTGCAATCATTCACTCTCCTTGCTCGATTCTATAACGGAGTCACCTAGTGCAG | 11300 fluorescence intensity (a.u.) |
| GTCACCCTTCACCACGGCCATCTTCTCCTCGCTCGCCGTCCGGAGTCACCTAGTGCAG | 11200 fluorescence intensity (a.u.) |
| ACGCACCAAAACACACGATCCTCTCGGATAAATCACAGCCCGGAGTCACCTAGTGCAG | 27500 fluorescence intensity (a.u.) |
| CGCGCTCTGCATGTCGGTCCGTCAACTTGATCGCGATTCTCGGAGTCACCTAGTGCAG | 8590 fluorescence intensity (a.u.) |
| TAGAAGAGCGCGTTGACACCGTTGACTTTGGATTTTCCGTCGGAGTCACCTAGTGCAG | 18700 fluorescence intensity (a.u.) |
| AACTAACTGGCACGCCCTCATATCACCAACCTTTGGACCTCGGAGTCACCTAGTGCAG | 8560 fluorescence intensity (a.u.) |
| CTAAATGTTTAACGCCGTTGACTTTTTAAAACATATTTGACGGAGTCACCTAGTGCAG | 13400 fluorescence intensity (a.u.) |
| CATTTAGTTTGGGATGGGGTGGTTGATCCGATTTTTTCTGCGGAGTCACCTAGTGCAG | 14700 fluorescence intensity (a.u.) |
| GGTGTTAGCTTTAGGTTTTGGTGTTTGGTTGGGTAATTTTCGGAGTCACCTAGTGCAG | 17300 fluorescence intensity (a.u.) |
| TATATATATATATATATATAGATTTATTGACATCTATATGCGGAGTCACCTAGTGCAG | 9230 fluorescence intensity (a.u.) |
| TTATAACATGTCATTAATAAAGGGCATTATGCAACTAATACGGAGTCACCTAGTGCAG | 64200 fluorescence intensity (a.u.) |
| CGGTGGTGGTGGTGGTGCCTTGGCTAGTTTGGCCGGCGCGCGGAGTCACCTAGTGCAG | 14300 fluorescence intensity (a.u.) |
| TGTTCTGCCAGCCAATCCAGATCGCCCTCGTATGCACGCTCGGAGTCACCTAGTGCAG | 8890 fluorescence intensity (a.u.) |
| TTCGGAGGCGGAGGCGGTGGTGGGCTTGGTGGAGGTGGCGCGGAGTCACCTAGTGCAG | 9860 fluorescence intensity (a.u.) |
| ACGCTTGGTGGGGTGGGGTGGTGCTGGTGCCATGAACTGCCGGAGTCACCTAGTGCAG | 22300 fluorescence intensity (a.u.) |
| CCACGCCACGCGCCGCTCTCACTCGGTCACTCTCACTCTTCGGAGTCACCTAGTGCAG | 9750 fluorescence intensity (a.u.) |
| AGGTACGCACGCGCGGTGGAGGAGGAGGAGGAGGAGGAGGCGGAGTCACCTAGTGCAG | 10900 fluorescence intensity (a.u.) |
| AGGACGATGGGCGCGATGGGATTTGTTCTTGACTGTTTTACGGAGTCACCTAGTGCAG | 12000 fluorescence intensity (a.u.) |
| TTTTGTCATTGTCAAATTTTGATAAGTTTGTCAAAATTTTCGGAGTCACCTAGTGCAG | 9080 fluorescence intensity (a.u.) |
| TGACGCCGTTAACTTTTTCTCACATATTTGACTATTTGTCCGGAGTCACCTAGTGCAG | 10900 fluorescence intensity (a.u.) |
| CATGTGCTCAAAGCTTATCTGCATACAAGCCTTCGAGACCCGGAGTCACCTAGTGCAG | 64100 fluorescence intensity (a.u.) |
| GTTCTTCTTCTTCTTCTTCTTTTTTTCGTCCAAGGCCACTCGGAGTCACCTAGTGCAG | 8280 fluorescence intensity (a.u.) |
| TTGTATGATGCCGTTGATTTTTTTTGTCTAACGTTTAACCCGGAGTCACCTAGTGCAG | 8360 fluorescence intensity (a.u.) |
| TGGATGATTTTGCCATTTTTTTCATTGCTGGTGCGGTGGTCGGAGTCACCTAGTGCAG | 8460 fluorescence intensity (a.u.) |
| CAGCGGGCCCAGCAAGTCAGCCTCACATCTTCTTCTTCATCGGAGTCACCTAGTGCAG | 8340 fluorescence intensity (a.u.) |
